The target of the first test is SECISBP2L. The test is described as follows: pooled miR-30 sensor sort-seq; sequence = guide strand. Conditions: shRNA.
As to TATAACATTATAGAGAGCCTCA, the sensor-assay potency score (higher = more potent) was -0.0315.
Still for that read-out and setting: to TTGATCGACTATCAGGACCTGC belongs -0.0412; to TTGCTGTGAAGCATCTACCAGA, -0.408; to TTGTTGAATATTCTCATCCTTA, -0.343.
The same measure, in the same setting: to TAGTGTGAAAAGAAGCTGCAGT belongs 0.417.
Still for that read-out and setting: to TTCCTGGGAAACAATCTCCTGT belongs -0.00713; to TAGCTGAGGTAGTACTGCCTGT, -0.712.
Sequence TTTCTGAATACTCTTGAGCTGT had a sensor-assay potency score (higher = more potent) of -0.537.
Same read-out and setting: to TTGAAACCCATCTTCATCCTGT belongs 0.983; to TAGTCCAGTATCTTCCTGGGAA, -0.242; to TACGCTAACAGGAACCAGCTTG, -0.34.
Still for that read-out and setting: to TATAACACACTTGATCTTGTTT belongs 0.0597.

For another test, the target named is SECISBP2. Described as above. Conditions: shRNA.
TTCGCTTATGGTAACCATCTGA showed a sensor-assay potency score (higher = more potent) of 0.0735.
Sequence TTTTCTTCTTAAACAGAGCTTT gave a sensor-assay potency score (higher = more potent) of -0.323.
Same read-out and setting: to TTGAGAGCAAACACAAAGGGAA belongs -0.174; to TTTGATAACACTGCAGCTGGTT, 0.27; to TAACACAAGCATCCACTTCTTT, -0.191.
On to TTTGACTGTATCTTCTCACAGT, for which the sensor-assay potency score (higher = more potent) was 0.358.
The same measure, in the same setting: to TTGCAGTTCAGGAAAGTCCAGT belongs -0.458; to TTTGTTGTAGGAAGGATCCGAA, -0.00971; to TAACATTTTTAGGATCTGCTGA, 0.162.
The same measure, in the same setting: to TTTCAAACTATTCTCAGCGTAA belongs -0.344; to TTGACATCTGCTGATAACTTGA, -0.133; to TTCACTGTCAAACTTTTGCTGA, -0.0289.

Another test deals with SELL. Described as above. Conditions: shRNA.
TCACTTGACAGGTTGGTTCTGG: the sensor-assay potency score (higher = more potent) is 0.848.
TTGATATAGATCTCCACGCAGT: the sensor-assay potency score (higher = more potent) is -0.218.
Still for that read-out and setting: to TTGTATGGCAACTAAATCTGTG belongs -0.502; to TAGGATTTGACCAGATTCCAGA, -0.318; to TTAATCATTGAGAAACTTTTGT, -0.0417.
Consider TTCTCTTGGATTTCTTGCCTTT, for which the sensor-assay potency score (higher = more potent) amounted to 0.216.
On the same count and under the same terms, to TTATTGATGATTTCTACACATT belongs -1.76; to TAATTGTCTCGGCAGAATCTTC, -1.3.
The same measure, in the same setting: to TTGTCTCGGCAGAATCTTCTAG belongs -0.184; to TTTGACATATTGGACTAGGATT, -1.37.
Same read-out and setting: to TTCAGTAAGAGATTTGTTGGTT belongs 0.629; to TAAATCTGTGTAATTGTCTCGG, 0.157.

Another test has as its target SELO. Described as above. Conditions: shRNA.
TTTCTCTGCACGCTGTCGCTGG registered a sensor-assay potency score (higher = more potent) of -0.303.
Same read-out and setting: to TTGCCGCTGAAGAACAGCGCGG belongs -1.34.
Still for that read-out and setting: to TTCCTCAGCACGTACTTCGGGT belongs -0.346; to ATCTTCTGCAGGTAGTGCCTTT, -1.13.

Values taken from the OligoGym collection.
Also: reference of the scale not given here.
